According to ChEMBL document CHEMBL3988442, “University of Dundee, Small-Polar-MMV Screening Library” (2021):

target: T1, Aspartate--tRNA(Asp/Asn) ligase (Mycobacterium tuberculosis (strain ATCC 25618 / H37Rv)) (UniProt P9WFW3); assay: Assay for Asp RNA synthetase-1 from Mycobacterium tuberculosis; format: functional; set-up: scale not given: direction of the effect not stated beside the values; conditions: 30 µM; also: in the data most compounds retested in dose-response had high values
T1 sequence (whole entry): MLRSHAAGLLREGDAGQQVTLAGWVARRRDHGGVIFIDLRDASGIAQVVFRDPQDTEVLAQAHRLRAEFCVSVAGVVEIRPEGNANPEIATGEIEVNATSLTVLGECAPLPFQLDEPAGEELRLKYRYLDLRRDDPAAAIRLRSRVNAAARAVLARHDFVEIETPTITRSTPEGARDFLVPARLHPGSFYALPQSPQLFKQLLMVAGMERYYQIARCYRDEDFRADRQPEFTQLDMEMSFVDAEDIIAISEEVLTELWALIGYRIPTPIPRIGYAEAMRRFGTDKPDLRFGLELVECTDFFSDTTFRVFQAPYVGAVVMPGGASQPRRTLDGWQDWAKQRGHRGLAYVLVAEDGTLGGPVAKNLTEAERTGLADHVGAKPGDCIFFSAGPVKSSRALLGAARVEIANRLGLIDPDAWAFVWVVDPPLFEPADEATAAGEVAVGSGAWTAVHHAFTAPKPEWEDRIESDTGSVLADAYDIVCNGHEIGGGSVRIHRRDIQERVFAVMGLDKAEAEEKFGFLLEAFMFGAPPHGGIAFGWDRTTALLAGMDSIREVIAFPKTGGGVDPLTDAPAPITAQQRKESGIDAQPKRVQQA

Structure (SMILES) | Percent Effect [%]
CN(C)C(=O)COC[C@]12COC[C@H]1CN(Cc1ccoc1)C2 | -2.38
CCCc1noc(CCC(=O)NC(C)c2nnc3n2CCCCC3)n1 (stereo not given) | -4.13
CN(C)C(=O)CN1CCC2(CCN(Cc3nccs3)CC2)C1=O | 7.45
COc1c(CNCCNC(=O)Cc2ccc(F)cc2)c(C)nn1C | 1.84
Cc1cccc(N2CCN(C(=O)CN3CCN(CCO)CC3)CC2)c1 | 1.98
COCCNC(=O)NCc1ccc(OC(C)C)c(F)c1 | -1.07
CCN1CCN(C2CCN(Cc3c(C)noc3C)CC2)C1=O | -5.48
CCN(CC)C(=O)CN(C)C1CCc2ccccc21 (stereo not given) | -4.5
CC(c1cccc(S(N)(=O)=O)c1)N(C)CCc1ccccc1 (stereo not given) | 5.72
CCCC(C)(C)NC(=O)c1ccc(CC2CC(=O)NC2=O)cc1 (stereo not given) | -0.604
O=C(CCCOc1ccccc1Cl)N1CCCC(n2cncn2)C1 (stereo not given) | -3.9
CCC1c2ccsc2CCN1C(=O)NCc1ccccn1 (stereo not given) | -0.144
NS(=O)(=O)c1ccc(NC(=O)CSc2ccc3c(c2)CCC3)cc1 | 3.87
CCN(CC)C(=O)C(c1ccccc1)N1CCn2c(C)nnc2C1 (stereo not given) | -4.06
Cn1cnnc1C1CCCN(C(=O)NCc2cc[nH]n2)C1 (stereo not given) | 4.95
Cc1nccn1CC1CCCN1S(=O)(=O)Cc1ccccc1 (stereo not given) | -1.4
O=C(O)c1nnn(-c2ccc(OC(F)(F)F)cc2)c1-c1ccncc1 | 4.91
CN(C)C(=O)[C@@H]1C[C@@H]2CCN(Cc3ccc4c(c3)OCO4)C[C@@H]2O1 | -0.869
COCCN1C[C@H]2CC[C@@]3(N=C(C)N(CC4CC4)C3=O)[C@H]2C1 | 4.94
Cn1c2c(ccc1=O)CC(NS(C)(=O)=O)CC2 (stereo not given) | -0.956

Structure (SMILES) | Percent Effect [%]
Cc1cc(C(=O)N2CCCC(c3noc(C)n3)C2)[nH]n1 (stereo not given) | -4.2
COc1ccc(CCN2CCCC2Cn2nc(C)nc2C)cc1 (stereo not given) | -3.2
Cc1nc[nH]c1CN1CCN(C(=O)c2cccs2)[C@H]2CS(=O)(=O)C[C@H]21 | -4.62
O=C(Cn1cc(C(=O)O)ccc1=O)Nc1ccc(Cl)cc1F | -4.96
CCCC1CCCN(Cc2csc(-c3cnn(C)c3)n2)CC1 (stereo not given) | -1.75
Cc1ccc(C(=O)N2CCCC(NC(=O)C(C)C)C2)c(O)c1 (stereo not given) | 7
CCc1ccc(OCC(O)CN2CCN(S(C)(=O)=O)CC2)cc1 (stereo not given) | -0.577
CCc1noc(C(C)N2CCN(Cc3nc(C)c(C)o3)CC2)n1 (stereo not given) | -6.81
CC1CCN(CCNC(=O)c2cncnc2C(C)C)CC1 | -2.54
COCCC(=O)N1CCC2(COCc3c(C)nc(NCC4CC4)nc32)C1 (stereo not given) | 1.96
O=C1CC2(CCN(S(=O)(=O)c3cccs3)C2)CN1c1ccccc1 (stereo not given) | 3.64
CCOc1ccc(CNCCCn2ccnc2)cc1Br | -5.78
O=C(NCCCN1CCOCC1)c1ccn(-c2ccc3ccccn23)n1 | 3.71
CC(C)c1ccc(OCn2ccc(C(=O)N3CCCC3)n2)cc1 | 5.38
CN(CCCNC(=O)N1CCCC1c1ccsc1)c1ccccn1 (stereo not given) | -3.28
O=C1C(NCc2nnc3n2CCCC3)CCN1c1ccccc1 (stereo not given) | -1.97
Cn1cc(CN2CCC(F)(F)C3(CCN(c4cnccn4)C3)C2)cn1 (stereo not given) | -3.65
COc1ccc(-n2ccc(C(=O)N3CCN(C)CC3C)n2)cc1 (stereo not given) | -10.9
Cc1cccc(CN2C[C@@H]3COC[C@]3(COc3ccc(C#N)cn3)C2)n1 | -4.33
CC(C(=O)N1CCCN(c2ccc(C#N)cc2)CC1)n1ccnc1 (stereo not given) | -2.92

target: Shiga toxin 2 (Escherichia coli O157:H7) (UniProt P09385+P09386); assay: E. coli 0.157:H7 Shiga Toxin SOP - stx2 screening assay; format: functional; set-up: scale not given: direction of the effect not stated beside the values; conditions: 30 µM

Structure (SMILES) | Percent Effect [%]
CN(C)C(=O)COC[C@]12COC[C@H]1CN(Cc1ccoc1)C2 | -7.04
CCCc1noc(CCC(=O)NC(C)c2nnc3n2CCCCC3)n1 (stereo not given) | -15.1
CN(C)C(=O)CN1CCC2(CCN(Cc3nccs3)CC2)C1=O | -16.7
COc1c(CNCCNC(=O)Cc2ccc(F)cc2)c(C)nn1C | 30.8
Cc1cccc(N2CCN(C(=O)CN3CCN(CCO)CC3)CC2)c1 | 0.874
COCCNC(=O)NCc1ccc(OC(C)C)c(F)c1 | 29.6
CCN1CCN(C2CCN(Cc3c(C)noc3C)CC2)C1=O | -30.9
CCN(CC)C(=O)CN(C)C1CCc2ccccc21 (stereo not given) | 14.4
CC(c1cccc(S(N)(=O)=O)c1)N(C)CCc1ccccc1 (stereo not given) | -26.2
CCCC(C)(C)NC(=O)c1ccc(CC2CC(=O)NC2=O)cc1 (stereo not given) | -9.64
O=C(CCCOc1ccccc1Cl)N1CCCC(n2cncn2)C1 (stereo not given) | 19.3
CCC1c2ccsc2CCN1C(=O)NCc1ccccn1 (stereo not given) | -4.32
NS(=O)(=O)c1ccc(NC(=O)CSc2ccc3c(c2)CCC3)cc1 | -78.8
CCN(CC)C(=O)C(c1ccccc1)N1CCn2c(C)nnc2C1 (stereo not given) | 4.2
Cn1cnnc1C1CCCN(C(=O)NCc2cc[nH]n2)C1 (stereo not given) | 12.3
Cc1nccn1CC1CCCN1S(=O)(=O)Cc1ccccc1 (stereo not given) | 4.42
O=C(O)c1nnn(-c2ccc(OC(F)(F)F)cc2)c1-c1ccncc1 | -8.85
CN(C)C(=O)[C@@H]1C[C@@H]2CCN(Cc3ccc4c(c3)OCO4)C[C@@H]2O1 | 3.86
COCCN1C[C@H]2CC[C@@]3(N=C(C)N(CC4CC4)C3=O)[C@H]2C1 | -12.7
Cn1c2c(ccc1=O)CC(NS(C)(=O)=O)CC2 (stereo not given) | -18

Structure (SMILES) | Percent Effect [%]
Cc1cc(C(=O)N2CCCC(c3noc(C)n3)C2)[nH]n1 (stereo not given) | -22.4
COc1ccc(CCN2CCCC2Cn2nc(C)nc2C)cc1 (stereo not given) | -22.5
Cc1nc[nH]c1CN1CCN(C(=O)c2cccs2)[C@H]2CS(=O)(=O)C[C@H]21 | 10
O=C(Cn1cc(C(=O)O)ccc1=O)Nc1ccc(Cl)cc1F | -33.4
CCCC1CCCN(Cc2csc(-c3cnn(C)c3)n2)CC1 (stereo not given) | 20.9
Cc1ccc(C(=O)N2CCCC(NC(=O)C(C)C)C2)c(O)c1 (stereo not given) | 7.56
CCc1ccc(OCC(O)CN2CCN(S(C)(=O)=O)CC2)cc1 (stereo not given) | 22.4
CCc1noc(C(C)N2CCN(Cc3nc(C)c(C)o3)CC2)n1 (stereo not given) | 10.2
CC1CCN(CCNC(=O)c2cncnc2C(C)C)CC1 | -18.7
COCCC(=O)N1CCC2(COCc3c(C)nc(NCC4CC4)nc32)C1 (stereo not given) | 0.582
O=C1CC2(CCN(S(=O)(=O)c3cccs3)C2)CN1c1ccccc1 (stereo not given) | 7.29
CCOc1ccc(CNCCCn2ccnc2)cc1Br | -77.4
O=C(NCCCN1CCOCC1)c1ccn(-c2ccc3ccccn23)n1 | -18.9
CC(C)c1ccc(OCn2ccc(C(=O)N3CCCC3)n2)cc1 | -13.8
CN(CCCNC(=O)N1CCCC1c1ccsc1)c1ccccn1 (stereo not given) | -79.8
O=C1C(NCc2nnc3n2CCCC3)CCN1c1ccccc1 (stereo not given) | -28.4
Cn1cc(CN2CCC(F)(F)C3(CCN(c4cnccn4)C3)C2)cn1 (stereo not given) | -4.7
COc1ccc(-n2ccc(C(=O)N3CCN(C)CC3C)n2)cc1 (stereo not given) | -0.158
Cc1cccc(CN2C[C@@H]3COC[C@]3(COc3ccc(C#N)cn3)C2)n1 | -13.9
CC(C(=O)N1CCCN(c2ccc(C#N)cc2)CC1)n1ccnc1 (stereo not given) | 4.39
